This note sets out measurements from ChEMBL document CHEMBL1157539, “Thousands of chemical starting points for antimalarial lead identification” (Nature, 2010).

Structures are written as SMILES.

The test system of this assay is Plasmodium falciparum. The experiment in a line: GSK_TCMDC: Inhibition of Plasmodium falciparum Dd2 in whole red blood cells, using parasite LDH activity as an index of growth. Test compounds present at 2uM. It is filed as functional.
What is called Inhibition is the share of the control response that was lost under treatment. The compound `CC(C)(C)c1ccc(CN2CCCCC(NC(=O)c3cc(-c4cccc(Cl)c4)cs3)C2)cc1.O=C(O)C(F)(F)F` (stereo not drawn) showed an Inhibition of 60%. The figure for `CN1CCN(c2nc(NCCc3ccc(O)cc3)nc(NCc3ccccc3-c3ccc(C(F)(F)F)cc3)n2)CC1` is 82%. `CCCc1ccc(S(=O)(=O)Nc2ccc3c(c2)CCC3)cc1` gave an Inhibition of 0%. With `Br.CCSc1ccccc1CON1C(=N)N=C(N)NC1(C)C`, the Inhibition is on record as 10%.

In turn, `COc1ccc(C2CCC(NCCCCNC(=O)c3ccc(NC(=O)c4ccc(Cl)cc4)cc3)CC2)cc1` (stereo not drawn) showed an Inhibition of 7%. Compound `Cc1ccc(C)c(CC(=O)N2CCC(n3c(C)nc4ccc(F)cc43)CC2)c1` yielded an Inhibition of 99%. `O=C(N[C@@H](CC1CCCCC1)C(=O)NC1CCCCC1)c1ccc(O)c(-c2cccc(C(F)(F)F)c2)c1` registered an Inhibition of 95%. As for `COc1ccc(NC(=O)[C@H](Cc2ccccc2)Nc2cc(C)nc(Nc3ccccc3)n2)cc1.O=C(O)C(F)(F)F`, the Inhibition worked out at 92%. The figure for `Cc1nn(-c2ccccc2)nc1C(=O)N(Cc1ccc(-c2ccc(CNCCc3ccc(S(C)(=O)=O)cc3)cn2)cc1)C(C)CN(C)C.O=C(O)C(F)(F)F` (stereo not drawn) is 87%; for `O=C(/C=C/c1ccccc1Cl)Nc1ccc(Br)c(OCCN2CCN(CCN3CCOCC3)CC2)c1.O=C(O)C(=O)O` it is 91%. Turning to `CC(C)c1ccc(NC(=O)Nc2ccc(CCNCCCc3ccccc3)cc2)cc1`, the Inhibition was 56%.

In the case of `O=C(/C=C/c1ccc(Cl)c(Cl)c1)NCCCCCN1CCC(NC(=O)Nc2cccc(Cl)c2)CC1`, the Inhibition was determined as 13%. With `Cn1nccc1C(=O)NCCNCc1ccc(-c2ccc(-c3nc4cc(C(F)(F)F)ccc4[nH]3)s2)cc1.O=C(O)C(F)(F)F` the figure was 99%.
